Eya2 inh: inhibitors of human Eya2 phosphatase activity | Potency, µM (titrated, usually from 76.9 µM), for the others: at the highest dose activity, negative = inhibition, usual class: inhibitors | recombinant Eya2, OMFP fluorescence dephosphorylation (OMFP is methylfluorescein phosphate) | AID 488837 | 0.006% of 330,000 active; also: potency is read from the fitted curve at half-maximal effect
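Eya2 protein (added as 0.2 uM solution) was preincubated with compound for 10 min at ambient temperature in 50 mM HEPES pH 7.5, 50 mM NaCl, 5 uM MgCl2, 0.05% BSA, 1 mM DTT. OMFP (added at 50 uM) then reacted 10 min; fluorescence read at 485/525 nm.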
mIDH1 inhibitor: human IDH1 R132H inhibition; O75874; 0.093% of 390,000 active; IDH1-R132H enzyme, NADPH consumption, diaphorase/resazurin fluorescence; Potency, µM (series often up to 76.6 µM), for the others: at the highest dose activity change, negative = inhibition, actives largely listed as inhibitors; also: potency is read from the fitted curve at half-maximal effect; nearly all actives have a fitted effect of over 65% in size
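IDH1-R132H (0.5 ug/mL) preincubated 30 min with compound, then NADPH (0.016 mM) and alpha-KG (2 mM) added; 80 min at RT, pH 7.5. Remaining NADPH coupled via diaphorase/resazurin to fluorescence (540/590 nm); concentration-response curves normalized to no-enzyme control.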
FBPA coupling cs: inhibits coupling enzyme system, counter-screen for aldolase hits; AID 2472; coupling enzyme system counterscreen, AmpLite Red fluorescence; activity change, negative = inhibition, % at 58.2 µM, hits read low; 0.67% of 290,000 active; in the data active = activity change below about -30%
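Coupling enzymes only (glyceraldehyde-3-phosphate) + compound, at 57.5 uM final, 10 min RT; add substrate/coupling/AmpLite Red mix, 20 min RT; fluorescence ex 525/em 598 nm. Actives flag coupling-system interference.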
rTrxR1 inhibitor: rat TrxR1 inhibition; 1% of 390,000 active; Potency, µM (highest dose often 114 µM), for the others: top-dose activity change, negative = inhibition, usual class: inhibitors; recombinant rTrxR1, NADPH fluorescence consumption, selenite substrate; AID 588453; O89049; also: potency is read from the fitted curve at half-maximal effect; nearly all actives have a fitted effect of over 65% in size
Target sequence (O89049 whole entry, looked up): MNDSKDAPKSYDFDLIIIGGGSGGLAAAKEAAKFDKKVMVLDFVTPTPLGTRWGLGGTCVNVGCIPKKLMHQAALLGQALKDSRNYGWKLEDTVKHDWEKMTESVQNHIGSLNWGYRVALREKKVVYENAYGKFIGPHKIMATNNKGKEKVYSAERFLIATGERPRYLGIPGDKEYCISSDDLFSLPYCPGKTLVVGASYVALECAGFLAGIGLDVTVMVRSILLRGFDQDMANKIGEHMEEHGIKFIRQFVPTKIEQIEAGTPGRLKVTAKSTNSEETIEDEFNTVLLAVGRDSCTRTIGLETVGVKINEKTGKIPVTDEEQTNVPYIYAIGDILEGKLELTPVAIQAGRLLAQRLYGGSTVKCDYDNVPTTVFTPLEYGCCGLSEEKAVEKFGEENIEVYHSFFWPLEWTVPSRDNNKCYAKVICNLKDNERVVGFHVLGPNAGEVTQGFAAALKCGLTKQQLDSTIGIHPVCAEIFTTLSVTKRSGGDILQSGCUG
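Rat TrxR1 (90 nM in the dispensed reagent) was pre-reduced with 400 uM NADPH for 5 min at room temperature, then incubated with compound for 15 min. After 400 uM selenite was added, NADPH fluorescence (Ex 340/Em 450 nm) was followed for 8 min.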
TrxR1 substrate: rat thioredoxin reductase 1 substrate activity | O89049 | purified TrxR1 substrate turnover, NADPH consumption readout | Potency, µM (titrated, usually from 114 µM), for the others: at the top dose activity change, negative = substrate turnover | 0.01% of 390,000 active | AID 588456; also: potency is read from the fitted curve at half-maximal effect; nearly all actives have a fitted effect of over 50% in size
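Rat TrxR1, dispensed at 90 nM, was prereduced with 400 uM NADPH (final) for 5 min at ~22 deg C, then incubated with compound 15 min before 400 uM selenite. A first-read NADPH fluorescence drop versus no-compound background flagged substrates.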
* hit, by the source's call; ? = inconclusive; / = not tested or not shown; [ ] = another dose, or the depositor's remark. This is a sample that favours compounds with a hit; in the whole collection about 1.5% have one here. Unless noted, calls follow the shape of the dose curve; as a rule, active = well fitted curve in the direction sought with a large enough effect; inconclusive = small, poorly fitted or top-dose-only effect, or another doubt; inactive = no such curve, though single readings can be large; an effect the other way counts as inactive or inconclusive. % is scaled to controls: 0 for no effect and ±100 for the full control effect.

SMILES	Eya2 inh	mIDH1 inhibitor	FBPA coupling cs	rTrxR1 inhibitor	TrxR1 substrate
CC(C)C1C(=O)N(S(C)(=O)=O)[C@H]2CCN(C(=O)/C=C/CN3CCCCC3)[C@@H]12 (some centres undefined)	/	/	1	/	/
O=C(Nc1cccn(Cc2c(F)cccc2Cl)c1=O)NC1CCCCC1	-5%	-1%	-35*	14%	0%
O=C(O)c1ccccc1Nc1cc(Cl)c2nonc2c1[N+](=O)[O-]	0%	2%	7	1.6µM*	-14%
COc1ccc(-c2cn3cc(C)ccc3n2)cc1Br	2%	29%	-17	15%[57.1 µM]	21%[57.1 µM]
O=C(O)c1ccc(Nc2ccc([N+](=O)[O-])c3nonc23)cc1	-23%	-9%	-1	-5%	-16%
CCOC(=O)C1=C(C)NC2=C(C(=O)CC(C)(C)C2)C1c1cccc(C)n1 (centres undefined)	0%	1%	-3	-27%	66%
OC[C@@H]1O[C@H](OC2[C@@H](O)[C@@H](O)[C@@H](O)O[C@@H]2CO)[C@H](O)[C@@H](O)[C@@H]1OC1O[C@H](CO)[C@@H](O)[C@H](O)[C@@H]1O (some centres undefined)	/	/	0	/	/
c1coc(-c2nc3c([nH]2)CCc2nonc2-3)c1	-35%	8%	-4	22µM*	12%
Cc1cc(S(=O)(=O)NCC(c2ccco2)S(=O)(=O)c2cccs2)ccc1F (centres undefined)	/	-5%	/	0.35µM*	-2%[57.1 µM]
O=C(O)C1CCCC1	/	/	/	13%	13%
Nc1ccc(C(=O)O)cc1	10%	6%	1	22%	10%
CCCCCOc1ccc(C(=O)CCN2CCOCC2)cc1	-9%	-7%	2	10µM*	5%[57.1 µM]
Cc1cc(C)cc(N2C(=O)CC(Sc3ccccc3C(=O)O)C2=O)c1 (centres undefined)	?	3%	7	-83%	6%[57.1 µM]
CCCCCCCCCCCCCCCCCCOC[C@H](COP(=O)([O-])OCC[N+](C)(C)C)OC	25µM*	/	6	-2%[57.1 µM]	?
CCCc1cc(=O)oc2cc(C)cc(OCC(=O)Nc3ccc(S(N)(=O)=O)cc3)c12	-1%	9%	/	20µM*	-5%
FC(F)(F)c1cccc(NCc2cn3cccnc3n2)c1	6%	7%	-52*	-9%	-6%
O=C(c1ccco1)[C@@H]1[C@@H]2C(=O)N(c3ccc(Br)cc3)C(=O)[C@@H]2C2c3ccccc3C=CN21 (some centres undefined)	10%	8%	-40*	?	-9%
CC(C)(C)OC(=O)NS(=O)(=O)NOCc1ccccc1	/	/	/	-7%	2%
CCN1CCN(c2cc(N3CCN(C(=O)c4ccco4)CC3)c3c4c(onc24)-c2ccccc2C3=O)CC1	5%	2%	-30*	-24%	-11%
CC(=O)Nc1ccc(NC2=C(Cl)C(=O)c3ccccc3C2=O)cc1	8%	-2%	-1	0.56µM*	0%[57.1 µM]
Cc1cccc(N2C(=O)CC(Sc3ncn[nH]3)C2=O)c1 (centres undefined)	?	-12%	1	20µM*	-4%
O=C1CN(CC(=O)N2CCOCC2)c2ccccc2O1	-1%	/	-64*	/	/
O=C(O)Cn1ncc2c1-c1ccoc1CC2	-2%	30%	-38*	-13%[57.1 µM]	-9%[57.1 µM]
CC1CCN(C(=O)COC(=O)/C=C/c2ccco2)CC1	3%	12%	/	8.9µM*	11%
CCOc1ccc(N/C(=C(/C(Cl)=C(Cl)Cl)[N+](=O)[O-])n2cncn2)cc1	7%	/	-3	/	/
SMILES	Eya2 inh	mIDH1 inhibitor	FBPA coupling cs	rTrxR1 inhibitor	TrxR1 substrate
CCC1CC=CC2C1C(=O)N(Cc1ccccc1)C2c1ccc2ccccc2c1 (centres undefined)	/	/	1	-4%	1%
CCCCC/C=C\C/C=C\C/C=C\CCCCCCC(=O)NCC(=O)O	/	/	3	/	/
Cc1ccc(N)c(Cl)c1	/	/	-3	/	/
CC(C)[C@H](NC(=O)[C@H](CCCCN)NC(=O)[C@@H](NC(=O)[C@@H]1CCCN1C(=O)[C@H](CCCN=C(N)N)NC(=O)[C@H](CCCN=C(N)N)NC(=O)[C@H](CCCCN)NC(=O)[C@H](CCCCN)NC(=O)CNC(=O)[C@@H](NC(=O)[C@@H]1CCCN1C(=O)[C@@H](N)CCCCN)C(C)C)C(C)C)C(=O)N[C@@H](Cc1ccc(O)cc1)C(=O)N1CCC[C@H]1C(=O)O	/	/	-3	/	/
O=C(c1ccccc1NS(=O)(=O)c1ccc([N+](=O)[O-])cc1[N+](=O)[O-])N1O[C@@H]2C=C[C@H]1C2	-6%	-2%	/	3.2µM*	0%
O=C(Nc1ccc([N+](=O)[O-])cc1Cl)c1cc(Cl)cc(Cl)c1O	/	/	/	-3%	-20%
COc1c(C=O)c(=O)[nH]c2c(OC)cccc12	/	/	1	/	/
Cc1cc(Cl)n2c(nc3cc(F)c(F)cc32)c1C#N	-7%	0%	0	6.3µM*	2%[57.1 µM]
CCOC(=O)c1cc2c(=O)n3cccc(C)c3nc2n(Cc2ccco2)c1=NC(=O)c1ccc(C)cc1	/	8%	/	-11%	-6%
O=C(O)CC1=C(O)C(=O)N(c2ccccc2)C1c1ccccc1 (centres undefined)	-22%	7%	9	45µM*	-8%
COC(=O)C1=C(O)/C(=C\c2cc(C)n(-c3ccccc3F)c2C)N=C1C	16%	5%	4	16µM*	-1%
Cc1cc(C)c(C)c(S(=O)(=O)ON2C(=O)c3ccccc3C2=O)c1C	-2%	15%	/	1.3µM*	26%
CCCCCCCC/C=C\CCCCCCCC(=O)N[C@H](CO)Cc1ccc(O)cc1	/	/	-8	/	/
Cc1ccc(-c2csc3nc(C)n(-n4c(C)ccc4C)c(=O)c23)o1	9%	7%	-1	18µM*	-3%
O=C(NC1CCCCC1)c1cnn2c(C(F)(F)F)cc(-c3ccco3)nc12	-20%	-4%	1	3.5µM*	15%
Cc1ccc2c(c1)CCC2=O	/	/	/	?	2%
CS(=O)(=O)c1nc(S(=O)(=O)c2ccc(Cl)cc2)c(N2CCC(C(N)=O)CC2)s1	0%	-4%	/	32µM*	-11%
O=C1C(NS(=O)(=O)c2cccs2)=C(N2CCOCC2)C(=O)c2ccccc21	-1%	1%	-24	-22%	-2%
C[n+]1ccc(/C=C/c2cc[n+](C)c3ccccc23)c2ccccc21	/	/	/	-27%	6%
O=c1oc2ccccc2c(Cl)c1CN1CCCCC1	1%	-5%	1	3.2µM*	6%
O=C(CSc1ccc(-c2ccco2)nn1)Nc1ccc(F)cc1	9%	6%	/	32µM*	8%
CCCNC(=O)c1c(N)n(-c2ccc3c(c2)OCO3)c2nc3ccccc3nc12	4%	-2%	-21	19%	8%
CC1(C)CC(=O)C(CS(=O)(=O)c2ccccc2)=C(Cl)C1	-1%	11%	/	28µM*	4%
Nc1nnc(CC(=O)N/N=C/c2cc([N+](=O)[O-])cc(Br)c2O)s1	5%	2%	9	35µM*	-14%
Cc1[nH]nc2c1C(c1ccc(F)cc1)C(C#N)=C(N)O2 (centres undefined)	14%	4%	5	-1%[57.1 µM]	1%[57.1 µM]
CCOc1ccc(C(=O)CCN2CCCCC2)cc1	6%	0%	0	0.71µM*	13%
CCn1c2ccccc2c2cc(NC(=O)c3ccc(Br)o3)ccc21	15%	7%	-6	18µM*	8%[57.1 µM]
